Rows were chosen to be rich in hits. Some 11% of all compounds tested hit in one or more screens of this group.
HTT ATP protect = qHTS Multiplex Assay to Identify Dual Action Probes in a Cell Model of Huntington: Cytoprotection (ATP). Potency, µM (highest dose often 56.4 µM), without a hit: cytoprotection (ATP increase), usual class: activators. 0.14% of 230,000 active. PC12 HTT-Q103 induced, cytoprotection, ATP luminescence, 40 h; active = well fitted curve in the direction sought with a large enough effect; inconclusive = small, poorly fitted or top-dose-only effect, or another doubt; inactive = no such curve, though single readings can be large; an effect the other way counts as inactive or inconclusive; also: potency is read from the fitted curve at half-maximal effect; % of control where 0% means no effect; nearly all actives have a fitted effect of over 45% in size
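Rat PC12, Q103 Htt exon1-GFP fusion, ecdysone promoter; tebufenozide inducer 100 nM final; compound titration; qHTS, 1500 cells/well; ATPlite luminescent read.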
RGS12 GoLoco inh = qHTS Assay for Inhibitors of RGS12 GoLoco Motif Activity (Red Fluorophore). 0.44% of 230,000 active. AID 880, 2007. Gai1:RGS12 GoLoco peptide FP, rhodamine, 10 min. Potency, µM (titrated, usually from 61.6 µM), for the others: at the highest dose activity, negative = inhibition, actives largely listed as inhibitors; active = well fitted inhibition curve with a large enough effect, not every such curve was filed as active; inactive = no such curve, though single readings can be large or run the other way; also: potency is read from the fitted curve at half-maximal effect; % is scaled to controls: 0 for no effect and ±100 for the full control effect; nearly all actives have a fitted effect of over 30% in size
Target sequence (P63096 whole entry, looked up): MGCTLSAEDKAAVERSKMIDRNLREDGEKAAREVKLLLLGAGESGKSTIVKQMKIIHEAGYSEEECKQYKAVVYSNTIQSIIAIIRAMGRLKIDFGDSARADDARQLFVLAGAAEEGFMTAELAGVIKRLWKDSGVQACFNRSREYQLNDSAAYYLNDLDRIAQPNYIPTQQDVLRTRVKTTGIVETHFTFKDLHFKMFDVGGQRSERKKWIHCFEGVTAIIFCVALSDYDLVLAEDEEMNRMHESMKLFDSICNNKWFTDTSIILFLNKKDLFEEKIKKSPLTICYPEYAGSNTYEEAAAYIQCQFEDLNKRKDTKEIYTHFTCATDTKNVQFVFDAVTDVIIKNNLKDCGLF
HTT aggregate = qHTS Multiplex Assay to Identify Dual Action Probes in a Cell Model of Huntington: Aggregate Formation (GFP) | PC12 HttQ103-GFP aggregates, Acumen cytometry, 40 h | Potency, µM (highest dose often 46.1 µM), for the others: at the highest dose activity change, negative = inhibition, most hits filed as inhibitors | 1.1% of 220,000 active | AID 1688, 2009; active = well fitted curve in the direction sought with a large enough effect; inconclusive = small, poorly fitted or top-dose-only effect, or another doubt; inactive = no such curve, though single readings can be large; an effect the other way counts as inactive or inconclusive; also: potency is read from the fitted curve at half-maximal effect; % is scaled to controls: 0 for no effect and ±100 for the full control effect; nearly all actives have a fitted effect of over 60% in size
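Aggregates are detected as GFP objects 1–25 µm with signal 6 STDEV over background in lysates of induced PC12 cells. These carry Huntingtin exon 1 with 103 glutamines fused to GFP under an ecdysone promoter; compounds titrated.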
ALDH1A1 block = qHTS Assay for Inhibitors of Aldehyde Dehydrogenase 1 (ALDH1A1); AID 1030, 2008; 7.3% of 220,000 active; Potency, µM (top dose mostly 75.3 µM), without a hit: at the highest dose activity, negative = inhibition, most hits filed as inhibitors; Purified ALDH1A1, NADH fluorescence, propionaldehyde substrate; Aldehyde dehydrogenase 1A1 (Homo sapiens), P00352;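 also: potency is read from the fitted curve at half-maximal effect; plate controls were no enzyme wells and a reference inhibitor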
HPGD inh = qHTS Assay for Inhibitors of HPGD (15-Hydroxyprostaglandin Dehydrogenase); purified HPGD, NADH fluorescence kinetic, PGE2 substrate; Potency, µM, inactives show top-dose activity change, negative = inhibition, usual class: inhibitors; 4.3% of 150,000 active; AID 894, 2007; also: potency is read from the fitted curve at half-maximal effect; % is scaled to controls: 0 for no effect and ±100 for the full control effect
Target sequence (P15428 whole entry, looked up): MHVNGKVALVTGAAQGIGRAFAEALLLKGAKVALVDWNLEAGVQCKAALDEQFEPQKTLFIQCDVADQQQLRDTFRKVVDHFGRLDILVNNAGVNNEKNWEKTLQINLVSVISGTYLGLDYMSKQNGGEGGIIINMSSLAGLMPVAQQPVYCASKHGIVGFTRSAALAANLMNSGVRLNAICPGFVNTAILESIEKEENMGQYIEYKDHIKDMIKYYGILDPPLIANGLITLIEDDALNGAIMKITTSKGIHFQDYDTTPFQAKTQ
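NADH formation kinetics: reaction with 30 uM PGE2 and 1 mM NAD+ (final), 20 nM enzyme, Tris-HCl pH 8 with Tween 20, after 15 min compound preincubation at room temperature. Fluorescence change, last versus first of five reads.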
PNC inhibitor = High Content Assay for Compounds that inhibit the Assembly of the Perinucleolar Compartment. PC3M PTB-GFP, PNC prevalence imaging, 16 h; active compounds read low. activity change (PNC), negative = inhibition, % at 10 µM. 3.1% of 140,000 active;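 active = readout at or below -70, meaning at least 70% loss of cells showing the perinucleolar compartment, a nuclear body marking cancer cells; inconclusive = readout between -30 and a set limit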;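 also: plate controls were DMSO wells for no effect and camptothecin positive control wells for full effect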
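Read-out is percentage of cells bearing a perinucleolar compartment, from automated 20x imaging of fixed, Hoechst-stained PC3M PTB-GFP cells. Cells were seeded 4 h, then exposed 16 h to compound (23 nl of library stock) in duplicate plates.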
Active calls of the source: *; ? = inconclusive; . = no result given; [ ] = another dose, or the depositor's remark. Unless noted, calls follow the shape of the dose curve; as a rule, active = well fitted inhibition curve with a large enough effect (not every such curve was filed as active); inconclusive = small, poorly fitted or top-dose-only effect, or another doubt; inactive = no such curve, though single readings can be large or run the other way.

SMILES	HTT ATP protect	RGS12 GoLoco inh	HTT aggregate	ALDH1A1 block	HPGD inh	PNC inhibitor
Cc1c(-n2c(O)c(C3=c4ccccc4=NC3=O)sc2=S)c(=O)n(-c2ccccc2)n1C	-160.0%	8.0%	9.6%	7.94µM*	.	.
COc1cc(OC)c(NC(=O)Cn2cccc2)cc1Cl	-4.0%	6.3%	2.2%	-10.6%	-7.1%	-25.0
CCOC(=O)C1C(=O)C=C(c2ccc(C)cc2)CC1c1ccccc1 (centres undefined)	-56.6%	16.8%	21.4%[9.22 µM]	-10.3%	.	.
CCN1C(=O)c2cccc3c(S(=O)(=O)Nc4ccccc4)ccc1c23	-60.5%	19.4%	-31.1%	1µM*	-14.6%	-27.2
Cn1c(=O)c2c(nc(CN3CCN(c4ccccc4)CC3)n2CCN2CCOCC2)n(C)c1=O	-0.6%	-1.4%	?	?	1.8%	37.3
CC(C)NC(=O)c1ccc(C2SCC(=O)N2Cc2ccccc2)cc1 (centres undefined)	-22.2%[10 µM]	-5.7%	-1.3%	-4.3%	3.16µM*	137.6
CCN(CC)S(=O)(=O)c1cc(NC(=O)C(C)N2CCN(Cc3ccc4c(c3)OCO4)CC2)ccc1C (centres undefined)	-13.6%[10 µM]	11.2%	23.1%	8.7%	0.7%	-1.2
O=C(CSc1nc2cc(Cl)ccc2s1)N1CCCc2ccccc21	-21.7%[10 µM]	1.8%	-9.1%	8.91µM*	?	21.9
CSc1nc(Oc2ccc3ccccc3c2)c2ccccc2n1	-24.3%[10 µM]	-2.8%	10µM*	?	?	?
CCN1CCC2(CC1)N=C(c1ccc(F)cc1)C(=S)N2C(=O)c1ccc(C(C)(C)C)cc1	-19.4%[10 µM]	.	12.9%	28.2µM*	.	23.4
CC(C)N1CCC(N2CCN(C3CCCCCC3)CC2CCO)CC1 (centres undefined)	6.9%	5.3%	2.6%	1.4%	.	.
CN(C)S(=O)(=O)c1ccc(Cl)c(-c2nnc3n2CCCCC3)c1	-26.9%	1.3%	-25.8%	-2.0%	.	.
CCN(CC)CCCCn1c(-c2ccccc2)nc2c(NCCOC)nc(C)nc21	25.0%	6.4%	.	?	?	.
CCC(=O)N(Cc1ccco1)c1nc(-c2cc(OC)ccc2OC)cs1	1.1%[10 µM]	1.3%	-10.7%	-1.3%	-13.9%	-100.0*
COc1ccc(/C=C2\CN(Cc3ccccc3)C/C(=C\c3ccc(OC)cc3)C2=O)cc1	38.1%[10 µM]	-8.9%	-3.7%	15.8µM*	-14.2%	44.8
O=C(NCc1ccco1)C1CC(=O)N(c2ccc(Cl)cc2)C1 (centres undefined)	13.0%	4.9%	-5.0%	-8.0%	.	.
c1coc(-c2nnc(SCc3cn4ccccc4n3)o2)c1	-10.1%	0.2%	4.6%	4.8%	-12.3%	-13.0
CCCNC(=O)c1ccc(C2SCC(=O)N2CCc2ccccc2)cc1 (centres undefined)	.	7.0%	1.7%	-7.6%	12.6µM*	30.6
O=C(/C=C/c1ccccc1Cl)NCc1ccccc1	0.3%	-1.7%	3.3%	-10.1%	-29.1%	-26.7
COc1ccc(OC)c(CN2CCN(C(=O)c3cccc4ccccc34)CC2)c1	-21.3%[10 µM]	2.5%	6.5%	25.1µM*	-12.8%	?
CCN1C(=O)C(O)(CC(=O)c2c(C)coc2C)c2ccccc21 (centres undefined)	-19.1%[10 µM]	3.8%	-22.7%[9.22 µM]	?	.	.
CN(c1ccc(OCc2nnc(-c3ccccc3)o2)cc1)S(=O)(=O)c1ccccc1	5.6%[10 µM]	30.4%	13.8%	5.1%	7.94µM*	?
COc1ccc(OC)c(CN2CCN(CCc3ccccc3)C(CCO)C2)c1 (centres undefined)	-54.2%	-8.4%	8.9%	2.0%	.	.
CCOC(=O)c1ccc(-n2c(CN3CCC(O)CC3)nc3ccc([N+](=O)[O-])cc3c2=O)cc1	-7.6%	-17.1%	6.5%	?	.	.
CCSC1=C(C#N)C(c2ccccc2Cl)C(C(=O)c2cccs2)C(O)(C(F)(F)F)N1 (centres undefined)	6.8%[10 µM]	-25.1%	-21.2%	11.2µM*	-13.9%	-7.3
SMILES	HTT ATP protect	RGS12 GoLoco inh	HTT aggregate	ALDH1A1 block	HPGD inh	PNC inhibitor
COc1ccc(CCNC(=O)c2cc(-c3ccccc3O)n[nH]2)cc1OC	-16.4%	-5.6%	2.9%	7.4%	28.2µM*	?
N#CCSc1ccsc1C(=O)Nc1ccc(F)cc1	-60.4%[10 µM]	5.6%	-10.0%	7.08µM*	31.6µM*	26.0
CCc1cccc(CC)c1NC(=O)/C(C#N)=C/c1ccccc1C(F)(F)F	-20.3%[10 µM]	1.9%	-27.8%	10.3%	-15.6%	?
Cc1ccc(C(C(=O)NCC2CCCO2)N(Cc2ccccc2)C(=O)c2ccc(-c3ccccc3)[nH]2)o1 (centres undefined)	.	8.6%	0.126µM*	22.4µM*	?	-5.1
CC(C)c1ccccc1NC(=O)COC(=O)c1ccc(Cl)c(S(=O)(=O)N2CCCCCC2)c1	16.8%[10 µM]	-5.8%	14.3%	-12.1%	-12.0%	24.4
CCC1CCCCN1C(=O)CSc1nc(N)cc(N)n1 (centres undefined)	-3.9%[10 µM]	3.0%	-10.3%[9.22 µM]	8.91µM*	.	.
O=C(CSc1ccccc1C(=O)O)c1ccc([N+](=O)[O-])cc1	-19.8%	-12.4%	-2.6%	15.8µM*	.	.
CCc1ccc(NC(=O)CC2C(=O)Nc3c2c(=O)n(C)c(=O)n3C)cc1 (centres undefined)	-34.9%	13.0%	-16.1%	100µM*	-19.0%	35.7
COc1ccc(Oc2ncc3nc(-c4cc(F)cc(F)c4)c(=O)n(CCC#N)c3n2)cc1	20.9%	3.3%	.	?	?	.
COC(=O)C1=C(C(=O)OC)[C@@H]2N(C)c3ccccc3[C@@]23C[C@@H](C(=O)OC)N(S(=O)(=O)c2ccc(OC)cc2)C3=N1	-5.4%[10 µM]	10.3%[14.2 µM]	.	24.2%[13.5 µM]	-1.1%	.
CC1(C)Cc2c(C#N)c(N3CCN(C(=O)c4ccccc4)CC3)nc(Cc3ccccc3)c2CO1	-23.1%	-13.8%	22.4µM*	?	?	10.5
COC(=O)C(Sc1nc(C)cc(C)c1C#N)c1ccccc1 (centres undefined)	-9.2%	5.9%	-15.5%	5.2%	-6.1%	61.2
COC(=O)C1=C(C)N(Cc2ccccc2)C2=C3C(=O)N(C)C(=O)C3[C@@](O)(C(=O)OC)C(=O)N2C1c1ccccc1 (some centres undefined)	?	.	.	11.0%[13.5 µM]	.	.
CC(Oc1ccc(Cl)cc1Cl)C(=O)NC(=S)N1CCc2ccccc21 (centres undefined)	15.1%[10 µM]	22.4%	10.5%	17.8µM*	-21.6%	-27.1
Cc1ccc(C(=O)CSC2=C(C#N)C(c3ccco3)C3=C(CCCC3=O)N2)cc1 (centres undefined)	-89.7%	6.9%	-7.6%	?	-15.7%	-2.0
O=S(=O)(NCc1ccco1)c1cnc(Cl)c(Br)c1	.	5.8%	-2.4%	22.4µM*	-14.0%	-3.4
S=C(NCCc1ccccn1)Nc1ccc(Cl)cc1Cl	-16.0%	3.8%	-1.9%	0.4%	.	.
COc1ccc(Cn2nnnc2C(c2ccccc2)N2CCN(C3CCCC3)CC2)cc1 (centres undefined)	11.9%[10 µM]	8.0%	?	8.91µM*	-8.8%	?
N#Cc1ccc(OCC(=O)Nc2ccccc2NS(=O)(=O)c2cccs2)cc1	6.5%[10 µM]	3.5%	2.7%	7.3%	-24.1%	6.3
COc1cc(OC)c(N2CC34C=CC(O3)C(C(=O)O)C4C2=O)cc1Cl (centres undefined)	-15.1%	9.0%	-13.2%	-3.1%	-5.0%	-91.7*
